Measured values taken from PubChem BioAssay (Tox21).
Where “and” joins values, the source holds several entries; their conditions need not be identical. Equal values may be shown once. Records with an inconclusive call do not appear. Where a call stands in place of a potency, no number is given. A structure can be active in one record and inactive in another. Calls of active or inactive are those of the source. Unless noted, the call rests on the fitted dose curve; in most records, active means well fitted curve in the direction sought with a large enough effect in the repeat runs; inconclusive means weak or mixed curves; inactive means no such curve, though single readings can be large; an effect the other way counts as inactive or inconclusive.

How the values were obtained:
[1] = qHTS assay to identify small molecule antagonists of the glucocorticoid receptor (GR) signaling pathway - cell viability counter screen (AID 720693); further: nearly all actives have a fitted effect of over 55% in size; further: potency means the concentration at half of the fitted maximal effect
[2] = qHTS assay for identifying genotoxic compounds that show differential cytotoxicity against isogenic chicken DT40 cell lines with known DNA damage response pathways - wild type cell line (AID 743012); further: nearly all actives have a fitted effect of over 60% in size; further: potency means the concentration at half of the fitted maximal effect
In short: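 Viability by ATP luminescence (CellTiter-Glo, 30 min RT) after 40 h compound treatment at 37 C/5% CO2, using 300 parental DNA repair-proficient DT40 cells per well.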

[3] = molecular target: Androgen receptor (Homo sapiens) (UniProt P10275); assay: qHTS assay to identify small molecule agonists of the androgen receptor (AR) signaling pathway using the MDA cell line (AID 743040; further: nearly all actives have a fitted effect of over 20% in size)
In short: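 Luciferase agonist assay: 16 h compound exposure at 37C without CO2 in MDA-kb2 AR-luc cells, whose MMTV promoter responds to both AR and GR. Luminescence measured after 30 min room-temperature incubation with ONE-Glo.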

[4] = qHTS assay for identifying genotoxic compounds that show differential cytotoxicity against isogenic chicken DT40 cell lines with known DNA damage response pathways - Rad54/Ku70 mutant cell line (AID 743015); further: nearly all actives have a fitted effect of over 60% in size; further: potency means the concentration at half of the fitted maximal effect
[5] = qHTS assay to identify small molecule antagonists of the androgen receptor (AR) signaling pathway using the MDA cell line - cell viability counter screen (AID 743041; further: nearly all actives have a fitted effect of over 45% in size; further: potency means the concentration at half of the fitted maximal effect)
In short: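 Viability read by CellTiter-Fluor fluorescence in the same wells as the antagonist screen, added after 15.5 h of a 16 h, 37C exposure. Human breast carcinoma MDA-kb2 AR-luc cells, compounds co-dosed with agonist R1881.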

[6] = qHTS assay for identifying genotoxic compounds that show differential cytotoxicity against isogenic chicken DT40 cell lines with known DNA damage response pathways - Rev3 mutant cell line (AID 743014); further: nearly all actives have a fitted effect of over 55% in size; further: potency means the concentration at half of the fitted maximal effect
[7] = molecular target: Androgen receptor (Homo sapiens) (UniProt P10275); assay: qHTS assay to identify small molecule agonists of the androgen receptor (AR) signaling pathway (AID 743036; active means well fitted activation curve with a large enough effect in the signal ratio in the repeat runs, with a control signal flat, not every such curve was filed as active; the % refers to the signal ratio)
In short: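 Reporter line: GeneBLAzer AR-UAS-bla-GripTite (HEK293). Steps: plate cells, 4 h rest, add compounds, 16 h at 37C, add LiveBLAzer B/G substrate, 2 h at RT, read fluorescence.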

[8] = molecular target: Androgen receptor (Homo sapiens) (UniProt P10275); assay: qHTS assay to identify small molecule antagonists of the androgen receptor (AR) signaling pathway using the MDA cell line (AID 743042; further: nearly all actives have a fitted effect of over 55% in size; further: potency means the concentration at half of the fitted maximal effect)
In short: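 Antagonist mode: compounds plus R1881 agonist added to MDA-kb2 AR-luc cells, incubated 16 h at 37C. Luciferase reporter luminescence quantified, with multiplexed CellTiter-Fluor readout for cell viability.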

[9] = qHTS assay to identify small molecule antagonists of the androgen receptor (AR) signaling pathway - cell viability counter screen (AID 743033; further: nearly all actives have a fitted effect of over 45% in size; further: potency means the concentration at half of the fitted maximal effect)
[10] = molecular target: Androgen receptor (Homo sapiens) (UniProt P10275); assay: qHTS assay to identify small molecule antagonists of the androgen receptor (AR) signaling pathway (AID 743035; active means well fitted inhibition curve with a large enough effect in the signal ratio in the repeat runs, not every such curve was filed as active; the % refers to the signal ratio; further: potency means the concentration at half of the fitted maximal effect)
In short: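 Antagonist mode: AR-bla HEK293 cells co-treated with test compounds and agonist R1881 for 16 h at 37C, 5% CO2. Beta-lactamase activity read as FRET fluorescence after 2 h room-temperature substrate loading.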

Androgen receptor (Homo sapiens), sequence (P10275 whole entry, looked up): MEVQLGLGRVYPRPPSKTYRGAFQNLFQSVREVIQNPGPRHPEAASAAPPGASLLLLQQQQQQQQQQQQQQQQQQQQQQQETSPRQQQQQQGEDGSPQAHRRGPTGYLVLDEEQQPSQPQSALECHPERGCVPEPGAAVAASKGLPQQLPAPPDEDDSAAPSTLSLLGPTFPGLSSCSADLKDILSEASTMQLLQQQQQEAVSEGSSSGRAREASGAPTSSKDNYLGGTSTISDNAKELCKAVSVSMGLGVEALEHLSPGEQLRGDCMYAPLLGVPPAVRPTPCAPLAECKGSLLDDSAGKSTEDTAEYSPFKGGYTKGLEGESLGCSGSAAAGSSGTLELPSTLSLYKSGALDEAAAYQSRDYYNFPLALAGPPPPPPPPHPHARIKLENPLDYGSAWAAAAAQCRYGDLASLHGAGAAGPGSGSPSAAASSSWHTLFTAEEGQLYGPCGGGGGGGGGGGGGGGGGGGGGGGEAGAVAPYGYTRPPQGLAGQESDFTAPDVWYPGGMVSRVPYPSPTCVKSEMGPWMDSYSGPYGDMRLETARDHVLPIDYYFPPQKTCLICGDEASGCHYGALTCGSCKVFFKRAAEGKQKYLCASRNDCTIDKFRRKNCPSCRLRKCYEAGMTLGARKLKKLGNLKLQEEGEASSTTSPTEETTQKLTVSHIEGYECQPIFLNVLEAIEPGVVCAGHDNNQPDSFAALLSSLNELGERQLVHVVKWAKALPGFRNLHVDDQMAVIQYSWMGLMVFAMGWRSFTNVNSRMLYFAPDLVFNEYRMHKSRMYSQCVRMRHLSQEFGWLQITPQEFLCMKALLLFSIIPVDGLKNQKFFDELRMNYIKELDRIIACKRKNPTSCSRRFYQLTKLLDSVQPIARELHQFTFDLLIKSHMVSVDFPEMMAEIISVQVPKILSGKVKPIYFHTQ

Structure (SMILES)	Potency [1]	Potency [2]	Potency [3]	Potency [4]	Potency [5]	Potency [6]	Potency [7]	Potency [8]	Potency [9]	Potency [10]
Oc1c(Cl)c(Cl)cc(Cl)c1Cl	inactive	66.7 µM (active)	inactive	–	–	–	–	–	–	–
Oc1ccc(C(c2ccc(O)cc2)(C(F)(F)F)C(F)(F)F)cc1	inactive	inactive and 61.1 µM (active)	–	inactive and 48.6 µM (active)	inactive	–	–	–	–	–
CN(C)c1ccc(N=Nc2ccccc2)cc1	inactive	inactive	–	–	inactive	inactive	–	–	–	–
Oc1c(Br)c(Br)c(Br)c(Br)c1Br	inactive	inactive	inactive	–	inactive	inactive	inactive	inactive	–	–
CC(=O)c1cc(C(C)(C)C)cc2c1CCC2(C)C	inactive	inactive	–	–	inactive	inactive	–	–	inactive	–
N#CNC#N	inactive	inactive	–	–	inactive	inactive	–	–	inactive	–
[Cl][Sb]([Cl])[Cl]	inactive	inactive	–	–	–	inactive	–	–	inactive	–
Fc1cccc(Cl)c1CCl	inactive	–	–	inactive	inactive	inactive	–	–	inactive	–
CNC(C)Cc1ccc2c(c1)OCO2 (configuration not stated)	inactive	inactive	inactive	–	inactive	–	inactive	inactive	inactive	inactive
Clc1ccc(C(Cl)(Cl)Cl)c(Cl)c1	inactive	inactive	–	–	inactive	inactive	–	–	inactive	–
O=[N+]([O-])c1ccc2ccc3cccc4ccc1c2c34	inactive	–	inactive	inactive	inactive	inactive	–	inactive	inactive	–
CC(=O)[O-].CC(=O)[O-].[Hg+2]	6.16 µM (active)	1.54 µM (active)	–	1.09 µM (active)	27.3 µM (active)	1.54 µM (active)	–	–	11 µM (active)	–
Cc1cc(C(F)(C(F)(F)F)C(F)(F)F)ccc1NC(=O)c1cccc(I)c1C(=O)NC(C)(C)CS(C)(=O)=O	inactive	–	–	30.8 µM (active)	inactive	43.5 µM (active)	–	–	inactive	–
O=[N+]([O-])c1cc([N+](=O)[O-])c2ccccc2c1	inactive	6.11 µM (active)	inactive	–	inactive	13.7 µM (active)	–	–	inactive	–
CCCCCCCCCCCCCCCC[n+]1ccccc1	25.7 µM (active) and 30.9 µM (active) and 34.2 µM (active)	–	–	386 nM (active) [middle of 4 runs]	27.3 µM (active) [middle of 4 runs]	380 nM (active) [middle of 4 runs]	–	–	19.2 µM (active) [middle of 4 runs]	–
CCC(C)c1cc([N+](=O)[O-])cc([N+](=O)[O-])c1OC(=O)C=C(C)C (configuration not stated)	inactive	21.7 µM (active)	inactive	19.3 µM (active)	–	27.3 µM (active)	–	–	–	–
CC1CCC(C(C)C)C(OC(=O)c2ccccc2N)C1 (configuration not stated)	inactive	23.7 µM (active) and inactive	–	–	inactive	inactive	–	–	inactive	–
CC(=O)[O-].[Tl+]	inactive	–	–	1.73 µM (active)	–	1.73 µM (active)	–	–	–	–
NNC(=O)c1ccccc1	inactive	inactive	–	inactive	inactive	–	–	–	inactive	–
CC(C)OS(C)(=O)=O	inactive	inactive	–	inactive	inactive	–	–	–	inactive	–
Clc1ccc(CCC(Cn2ccnc2)Sc2c(Cl)cccc2Cl)cc1 (configuration not stated)	inactive	12.7 µM (active)	–	–	inactive	–	–	–	inactive	–
O=c1[nH]c2ccccc2n1CCCN1CCC(n2c(=O)[nH]c3cc(Cl)ccc32)CC1	inactive	26.6 µM (active)	–	23.7 µM (active)	inactive	–	–	–	inactive	–
O=C/C(Cl)=C(/Cl)C(=O)O	inactive	17.2 µM (active)	–	–	inactive	19.3 µM (active) and 15.4 µM (active)	–	–	–	–
Cc1cc(N=Nc2ccccc2C)ccc1N	49 µM (active)	–	inactive	27.3 µM (active) and 19.3 µM (active)	–	54.5 µM (active) and 48.6 µM (active)	–	inactive	inactive	21.9 µM (active)
COc1cc(C=O)cc2c1[C@H](COC(N)=O)[C@]1(OC(C)=O)ON2C[C@H]2[C@@H]1N2C(C)=O	0.49 µM (active)	0.0154 µM (active)	–	0.0069 µM (active)	–	–	–	–	–	–
C[C@@H]1CC[C@@]2(OC1)O[C@H]1[C@@H](O)[C@H]3[C@@H]4CC[C@H]5C[C@@H](O[C@@H]6O[C@H](CO)[C@H](O[C@@H]7O[C@H](CO)[C@@H](O)[C@H](O[C@@H]8OC[C@@H](O)[C@H](O)[C@H]8O)[C@H]7O[C@@H]7O[C@H](CO)[C@@H](O)[C@H](O[C@@H]8O[C@H](CO)[C@@H](O)[C@H](O)[C@H]8O)[C@H]7O)[C@H](O)[C@H]6O)[C@H](O)C[C@]5(C)[C@H]4CC[C@]3(C)[C@H]1[C@@H]2C	16.4 µM (active)	16.3 µM (active)	inactive	–	25.8 µM (active)	4.09 µM (active)	–	8.17 µM (active)	2.32 µM (active)	–
